Screens (PubChem BioAssay)
Shiga toxin inh = blocks Shiga toxin action in Vero cells. Vero cells, Shiga toxin protein synthesis inhibition reporter. inhibition, % at 38.7 µM. 9.2% of 290,000 active; in the data active = inhibition mostly above about 28%, no sharp cut-off; inactive = mostly below about 43%
CHX counter = counter-screen for Shiga toxin inhibitors: cycloheximide protein synthesis inhibition | max response, % | cell reporter, cycloheximide protein synthesis inhibition counterscreen | 12% of 300,000 active; in the data active = max response mostly above about 13%, no sharp cut-off; inactive = mostly below about 14%; also: read at 38.3 µM for the half of the compounds with a filed dose
Pf growth 96h = P. falciparum growth inhibition at 96 hours; P. falciparum luciferase reporter growth, 96 h; Potency, µM (titrated, usually from 28.7 µM), hits mostly inhibitors; AID 504834; 6.9% of 320,000 active
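Plates of compound plus infected erythrocytes (2% hematocrit, 0.05% parasitemia final) incubate 96 hours, 37 C, 5% CO2. Detection reagent added; reduced luminescence from the parasites' luciferase reporter flags inhibition.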
Pf growth 48h = inhibits P. falciparum growth in the first generation, 48 h; P. falciparum luciferase growth in erythrocytes, 48 h; Potency, µM (titrated, usually from 28.7 µM), actives largely listed as inhibitors; 5.9% of 310,000 active
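First compound was added to culture medium, then infected red cells at 0.1% parasitemia and 2% hematocrit (final). After incubation at 37 C under 5% CO2, luciferase detection reagent was dispensed and light output recorded.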
Large screens that a line does not name were inactive. The list is not random: actives were taken first. Their share in the collection is about 21%. Unless noted, calls follow the shape of the dose curve; as a rule, active = well fitted inhibition curve with a large enough effect; inconclusive = small, poorly fitted or top-dose-only effect, or another doubt; inactive = no such curve, though single readings can be large or run the other way.

COc1ccc(-c2nc(C(=O)NCC3CCCO3)cc3c2[nH]c2ccccc23)cc1 (stereo unspecified)	Pf growth 96h 7.4µM, Pf growth 48h 5.2µM
C=CCC1(CC=C)CCCN1C(=O)CC1C(=O)NCCN1Cc1cc(OC)cc(OC)c1 (stereo unspecified)	Pf growth 96h inconclusive, Pf growth 48h 15µM
CC(=O)Nc1nc(-c2ccc(Br)s2)cs1	Shiga toxin inh 63, CHX counter 25 (no result: Pf growth 96h)
CCOC(=O)C1CCCN(C(=O)c2ccccc2Oc2ccccc2)C1 (stereo unspecified)	Pf growth 96h 1.3µM
CCOc1ccc(C(=O)OC2CC3CCC(C2)N3C)cc1 (stereo unspecified)	CHX counter 22, Pf growth 96h inconclusive
CCOc1cc(/C=N/NC(=O)CCn2nc(C)cc2C)ccc1O	none
Cc1ccc(CNC(=O)Nc2ccccc2)n1C	CHX counter 17
COc1cc2c(cc1OC)C(C)=NC1(CCCCC1)C2	Pf growth 48h inconclusive
CC(=O)c1ccc(NC(=O)c2onc(C)c2Cl)cc1	Shiga toxin inh 96, CHX counter 39
CCOC(=O)Cc1csc(NC(=O)c2ccc(NC(C)=O)cc2)n1	none
Cc1ccc(C(=O)Nc2ccc(OCc3ccccc3)cc2)s1	CHX counter 18, Pf growth 96h inconclusive, Pf growth 48h inconclusive
O=C(c1ccc2c(c1)N(Cc1ccccc1)C(=O)CS2)N1CCOCC1	Pf growth 96h 13.1µM
COc1ccc(C(=O)N[C@H](C(=O)OCc2cc(=O)oc3cc(C)ccc23)C(C)C)cc1	none
COc1cccc(NC(=O)CN(C)C(=O)C(CCSC)NC(=O)c2ccco2)c1 (stereo unspecified)	none (no result: Shiga toxin inh, CHX counter)
COc1cccc(-n2nnnc2SCC(=O)c2cc(OC)ccc2OC)c1	Pf growth 96h 12µM
Cc1noc(C)c1COc1ccc(C(=O)Nc2ccccc2)cc1	Pf growth 48h inconclusive
Cc1oc2c(CN3CCCCC3)c(O)ccc2c(=O)c1-c1ccc(Br)cc1	Pf growth 96h 1.17µM, Pf growth 48h inconclusive
COC(=O)C1C(=O)c2c([nH]c(C(=O)OC3CCCCC3)c2C)CC1C (stereo unspecified)	Shiga toxin inh 42, CHX counter 31
CC(=O)Nc1ccc(C2=NN(c3ccccc3)C(c3ccccc3)C2)cc1 (stereo unspecified)	Shiga toxin inh 47, CHX counter 43, Pf growth 96h 12µM, Pf growth 48h 9.3µM
COc1ccc(C/C(N)=N/n2cnnc2)cc1Cl	none
CC(=O)NCC(=O)NNC1CC(=O)N(c2cccc(Cl)c2)C1=O (stereo unspecified)	Pf growth 96h inconclusive, Pf growth 48h inconclusive
COc1ccc(C(=O)NCc2ncccc2C)cc1OC1CCN(C(C)=O)CC1	none
COc1ccc(-n2nc(C(=O)NCC(=O)Nc3cc(OC)c(OC)c(OC)c3)c3ccccc3c2=O)cc1Cl	Pf growth 48h inconclusive
CCOC(=O)c1cc2c(ccc3nc(C)c(C)c32)[nH]c1C	Pf growth 48h inconclusive
COc1nc(OC)nc(N2CCC(NC(=O)C(Cc3cccc(OC)c3OC)NC(C)=O)CC2)n1 (stereo unspecified)	Pf growth 96h inconclusive, Pf growth 48h inconclusive
Cc1ccc(OCCC(=O)OCC(=O)NC(=O)NC2CCCCC2)cc1	none (no result: Shiga toxin inh, CHX counter)
CCCCN1CC(=O)N2[C@H]3c4ccc(OC)cc4OC[C@@H]3[C@H](C(=O)OCC)[C@]2(C)C1=O	Pf growth 96h inconclusive (no result: Shiga toxin inh, CHX counter)
Cc1onc(-c2ccccc2)c1C(=O)OCc1nnc(-c2ccc([N+](=O)[O-])cc2)o1	none (no result: Shiga toxin inh, CHX counter)
Cc1ccccc1NC(=O)Cc1nnc(SCC(=O)NC2=NCCS2)n1C	Pf growth 96h inconclusive
COc1ccc(-c2nc(N3CCN(C)CC3)sc2-c2ccc(OC)cc2)cc1	Pf growth 96h inconclusive, Pf growth 48h inconclusive
COc1ccc(NC(=S)NCc2ccco2)cc1	none
O=C1CCc2cc(S(=O)(=O)Nc3ccc(F)cc3)ccc2N1	none (no result: Shiga toxin inh, CHX counter)
CCOc1ccccc1N(CC(=O)NCC1CCCO1)C(=O)CNS(=O)(=O)c1ccccc1 (stereo unspecified)	Pf growth 96h 15µM
COC(=O)c1ccc(C2N=C(c3cccs3)CC(c3ccccc3O)N2)cc1 (stereo unspecified)	Shiga toxin inh 100, CHX counter 38, Pf growth 48h inconclusive
COc1ccc(Br)cc1CNc1ccc(N2CCOCC2)cc1	Pf growth 48h inconclusive
COc1ccc(-c2cnn3c(N)c(S(=O)(=O)C(C)(C)C)cnc23)cc1	CHX counter 31.6
O=S(=O)(c1ccc(F)cc1)N1CCN(c2ccccc2)CC1	Pf growth 96h inconclusive (no result: Pf growth 48h)
O=C(c1ccccc1)c1coc2c1C(=O)c1ccccc1C2=O	Shiga toxin inh 94, CHX counter 33, Pf growth 48h inconclusive
CC(C)NC(=O)COc1ccc(OCc2ccccc2)cc1	CHX counter 19.7
O=C(Nc1ccc(O)c2c(=O)cc(-c3ccccc3Cl)oc12)c1cc(Cl)cc(Cl)c1	none (no result: Pf growth 96h, Pf growth 48h)
CNC(=S)N(CCc1c(C)[nH]c2ccc(OC)cc12)Cc1cc(OC)c(OC)c(OC)c1	Pf growth 96h 15µM, Pf growth 48h 10µM
Cc1cc(=O)oc2cc(NC(=O)CC(N)C(=O)O)ccc12 (stereo unspecified)	none (no result: Pf growth 96h, Pf growth 48h)
CNC(=S)N1N=C(c2ccc(OC)cc2)CC1c1ccc(Cl)cc1Cl (stereo unspecified)	Pf growth 96h 5.9µM, Pf growth 48h 12µM
O=C(NC(=S)Nc1nc(-c2cccc3ccccc23)cs1)c1cc2ccccc2o1	none
COc1ccccc1NS(=O)(=O)c1cc(NC(=O)C2CCCC2)ccc1N1CCOCC1	Pf growth 48h inconclusive
N=C1C(c2nc3ccccc3c(=O)[nH]2)=C(O)CN1CCO	none (no result: Pf growth 48h)
c1ccc(-c2cc(N3CCCCCC3)n[nH]2)cc1	Shiga toxin inh 151, CHX counter 48, Pf growth 48h inconclusive
Fc1ccccc1/C=N/NC(=S)Nc1ccc(Cl)cc1Cl	none
COC(=O)c1sc(-c2ccc(C(C)(C)C)cc2)cc1NC(=O)CCC(=O)O	Shiga toxin inh 64, CHX counter 27
CN(C)c1cc[n+](CC(=O)c2ccc(Br)cc2)cc1	Pf growth 96h inconclusive, Pf growth 48h inconclusive
Cc1nnc(SCc2nc3ccccc3s2)n1N	Shiga toxin inh 76.1, CHX counter 43.7
S=C(NCCc1ccccn1)NC1CC2CCC1C2 (stereo unspecified)	CHX counter 27, Pf growth 96h inconclusive
O=C(Cc1ccc(Cl)cc1)Oc1cccc2cccnc12	Pf growth 96h 2.6µM
Cc1cc(C)c(OCC(=O)Nc2ccccc2N2CCOCC2)c(C)c1	Pf growth 48h 11.7µM
CN(C)C(=O)Oc1ccc(OC(=O)N(C)C)cc1	none (no result: Pf growth 96h)
CNC(=O)C(=O)NCC1OCCN1S(=O)(=O)c1ccc(OC)c(OC)c1 (stereo unspecified)	none
CCOC(=O)C1=C(C)N=c2s/c(=C\c3ccc(C(=O)O)cc3)c(=O)n2C1c1ccc(F)cc1 (stereo unspecified)	Pf growth 96h inconclusive, Pf growth 48h inconclusive
Cc1ccc(C2(C)NC(=O)N(CC(=O)N3CCN(S(=O)(=O)c4cccc(F)c4)CC3)C2=O)cc1 (stereo unspecified)	Pf growth 96h 12µM
O=C(NCc1ccc(F)c(F)c1)C1CCC(=O)N(CC2CCCCC2)C1 (stereo unspecified)	Pf growth 96h 13.1µM
CC(=O)c1cccc(NC(=O)C(C)N(C)CC(=O)Nc2ccc(Cl)cc2)c1 (stereo unspecified)	Pf growth 96h inconclusive
